# Test results taken from PubChem BioAssay (Tox21).
# Results filed as inconclusive are left out. The source made the active and inactive calls. The call rests on the fitted dose curve.
# Biological target: Thyrotropin receptor (Homo sapiens) (UniProt P16473)
# Test: qHTS assay to identify small molecule agonists of the thyroid stimulating hormone receptor (TSHR) signaling pathway (AID 1224843); further: nearly all actives have a fitted effect of over 45% in size
# Settings: TSHR-HEK293 cells, cAMP HTRF, agonist mode, 30 min; series mostly up to 92.4 µM; activation: at the top concentration
# Description: National Center for Advancing Translational Sciences [NCATS]
# NIH Chemical Genomics Center [NCGC]
# U.S. Environmental Protection Agency [EPA]
# National Institutes of Environmental Health Sciences [NIEHS]
# National Toxicology Program [NTP]
# U.S. Food and Drug Administration [FDA]
# TSHR is the receptor for thyrotropin (thyroid stimulating hormone or TSH), a member of the glycoprotein hormone family. TSH is released by the anterior pituitary gland and is the main regulator of thyroid gland growth and development. Upon binding circulating thyrotropin, a G-protein signal cascade activates adenylyl cyclase and […] cAMP concentration is increased. cAMP is a key second messenger involved extensively in cellular signal transduction pathways associated with the majority of G-protein coupled receptors (GPCRs). The activation of these GPCRs by neurotransmitters, lipids, nucleotides, peptides and hormones results in the activation or the inhibition of plasma membrane-bound adenylate cyclase through heterotrimeric G-proteins. A cell-based TSHR assay was used to screen the Tox21 10K library for compounds that can modulate TSHR in agonist mode.
# Tox21 Assay Protocol Summary:
# TSHR-Hek293 cells were dispensed at 800 cells/4uL/well in 1536-well white plates using a Multidrop dispenser. […] The plates were incubated at room temperature for 30 min. 2.5 ul/well of cAMP-d2 and 2.5ul/well of anti-cAMP-cryptate was added respectively into the assay plates using a Flying Reagent Dispenser. After 1 hr incubation at room temperature, the fluorescence intensity in the plates was measured using an Envision plate reader. Each test compound was measured at 15 concentrations and in triplicates.
# On the % scale 0 is the no-effect control and ±100 the full control effect; potency means the concentration at half of the fitted maximal effect.
# Sequence of Thyrotropin receptor (Homo sapiens) (P16473 whole entry, looked up): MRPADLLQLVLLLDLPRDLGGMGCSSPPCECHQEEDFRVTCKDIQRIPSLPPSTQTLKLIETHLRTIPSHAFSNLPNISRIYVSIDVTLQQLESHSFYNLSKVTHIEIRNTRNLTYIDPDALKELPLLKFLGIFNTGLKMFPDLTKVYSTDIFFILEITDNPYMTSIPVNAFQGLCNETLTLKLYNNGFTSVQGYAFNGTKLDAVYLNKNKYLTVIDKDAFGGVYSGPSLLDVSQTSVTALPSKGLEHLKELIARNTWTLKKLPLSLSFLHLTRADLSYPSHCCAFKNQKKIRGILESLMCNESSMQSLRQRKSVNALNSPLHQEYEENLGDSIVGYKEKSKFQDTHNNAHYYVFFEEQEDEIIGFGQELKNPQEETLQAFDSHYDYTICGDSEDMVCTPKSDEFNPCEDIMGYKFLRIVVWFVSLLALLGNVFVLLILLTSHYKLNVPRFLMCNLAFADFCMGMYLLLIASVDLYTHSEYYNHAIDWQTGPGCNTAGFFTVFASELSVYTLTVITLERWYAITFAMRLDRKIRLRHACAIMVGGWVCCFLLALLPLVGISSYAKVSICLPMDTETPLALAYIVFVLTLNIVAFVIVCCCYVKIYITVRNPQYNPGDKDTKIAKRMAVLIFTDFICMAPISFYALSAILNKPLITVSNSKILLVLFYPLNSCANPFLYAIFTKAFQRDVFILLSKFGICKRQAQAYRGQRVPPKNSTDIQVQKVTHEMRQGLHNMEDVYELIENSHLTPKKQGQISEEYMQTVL
SMILES,activation,Potency
COc1ccccc1Oc1c(NS(=O)(=O)c2ccc(C(C)(C)C)cc2)nc(-c2ncccn2)nc1OCCO,-17.2% [at 42.5 µM] (inactive),
COC(=O)C1=C(C)NC(C)=C(C(=O)O[C@@H]2CCCN(Cc3ccccc3)C2)[C@@H]1c1cccc([N+](=O)[O-])c1,25% [at 42.5 µM] (inactive),
Cc1c(C)c2c(c(C)c1OC(=O)CCC(=O)OCCO)CC[C@@](C)(CCC[C@H](C)CCC[C@H](C)CCCC(C)C)O2,-2.49% [at 42.5 µM] (inactive),
CC(C)C=O,4.08% (inactive),
O=C(O)c1ccc(OCCCOc2ccc(C(=O)O)cc2)cc1,-0.222% [at 42.5 µM] (inactive),
C=Cc1ccc(S(=O)(=O)O)cc1,-2.81% (inactive),
CC(=O)Nc1ccc(C)cc1C,3.65% (inactive),
CC(C)=CC(=O)C=C(C)C,-6.39% (inactive),
CN1C[C@H](C(=O)N[C@]2(C)O[C@@]3(O)[C@@H]4CCCN4C(=O)[C@H](Cc4ccccc4)N3C2=O)C[C@@H]2c3cccc4[nH]cc(c34)C[C@H]21,-1.78% [at 42.5 µM] (inactive),
Nc1cccc2c1CN(C1CCC(=O)NC1=O)C2=O (stereo not given),-1.03% [at 42.5 µM] (inactive),
O=C(O)CCC(=O)C(=O)O,0.229% (inactive),
Cc1ccccc1N=C(N)Nc1ccccc1C,5.92% (inactive),
Cc1cc(C)c(N)cc1C,1.04% (inactive),
CCC1NC(=O)c2cc(S(N)(=O)=O)c(Cl)cc2N1 (stereo not given),0.101% [at 42.5 µM] (inactive),
CC(=O)Oc1ccc([N+](=O)[O-])cc1CCl,-5% (inactive),
Cc1cccc(O)c1N,-0.355% (inactive),
C1COC1,2.54% (inactive),
CCCCCCCCN,-8.06% (inactive),
O=[N+]([O-])c1cc(C2CCCCC2)c(O)c([N+](=O)[O-])c1,-3.63% (inactive),
Cc1[nH]cnc1CN1CCc2c(c3ccccc3n2C)C1=O,6.99% [at 42.5 µM] (inactive),

SMILES,activation,Potency
Oc1ccc(Cl)c2cccnc12,-3.86% [at 42.5 µM] (inactive),
CCCC(=O)C(=O)O,3.9% (inactive),
OC(CCN1CCCC1)(c1ccccc1)C1CCCCC1 (stereo not given),-3.95% [at 42.5 µM] (inactive),
Clc1ccc(Nc2nnc(Cc3ccncc3)c3ccccc23)cc1,5% [at 42.5 µM] (inactive),
C=C/C(C)=C/C/C=C(\C)CCC=C(C)C,18% (inactive),
O[C@@H]1CO[C@H]2[C@@H]1OC[C@@H]2O,2.07% [at 42.5 µM] (inactive),
CC1(C)[C@@H](OC(=O)CCC(=O)O)CC[C@]2(C)[C@H]3C(=O)C=C4[C@@H]5C[C@@](C)(C(=O)O)CC[C@]5(C)CC[C@@]4(C)[C@]3(C)CC[C@@H]12,1.07% [at 42.5 µM] (inactive),
O=C(CCCN1CC=C(n2c(=O)[nH]c3ccccc32)CC1)c1ccc(F)cc1,-6.05% [at 42.5 µM] (inactive),
CCC1(CO)COCOC1,15% (inactive),
OC[C@H]1O[C@@H](n2cnc3c(=S)nc[nH]c32)[C@H](O)[C@@H]1O,-2.36% [at 42.5 µM] (inactive),
C1C[C@@H]2[C@H]3CC[C@H](C3)[C@@H]2C1,-2.6% (inactive),
CC1CC(C)C(=O)C1=O (stereo not given),-5.67% (inactive),
OCCOCC#CCOCCO,2.45% (inactive),
N#CCCN(CCO)CCO,-2.58% (inactive),
CC1(C)S[C@@H]2[C@H](NC(=O)C(c3ccccc3)S(=O)(=O)O)C(=O)N2[C@H]1C(=O)O (stereo not given in full),5.78% [at 42.5 µM] (inactive),
CCCCCCCCC(CCCCCC)C(=O)O (stereo not given),15.5% (inactive),
CC(O)c1ccccc1 (stereo not given),-0.0784% (inactive),
Cc1cc2c(OCC(CNC(C)(C)C)OC(=O)c3ccccc3)cccc2[nH]1 (stereo not given),,26.6 µM (active)
CC(C)=CCC/C(C)=C/CC/C(C)=C/CCC(=O)OC/C=C(\C)CCC=C(C)C,-1.78% [at 42.5 µM] (inactive),
O=C1Cc2cc(Cl)ccc2N1,7.12% [at 42.5 µM] (inactive),
